Screening data from PubChem.
Pf growth 96h = inhibits malaria parasite growth, 96 h; P. falciparum luciferase reporter growth, 96 h; Potency, µM (doses to about 28.7 µM), for inactives: top-dose activity change, negative = inhibition, usual class: inhibitors; 6.9% of 320,000 active; AID 504834; also: potency is read from the fitted curve at half-maximal effect; % is scaled to controls: 0 for no effect and ±100 for the full control effect
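P. falciparum expressing integrated firefly luciferase, in erythrocytes at 2% hematocrit, 0.05% parasitemia, incubated with compounds 96 h at 37 C, 5% CO2. Growth inhibition read as loss of luminescence; two-generation exposure targets delayed-death apicoplast inhibitors.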
Shiga toxin inh = Shiga toxin inhibition; inhibition, % at 38.7 µM; 9.2% of 290,000 active; AID 2315; Vero cells, Shiga toxin protein synthesis inhibition reporter; in the data active = inhibition mostly above about 28%, no sharp cut-off; inactive = mostly below about 43%; also: 0% is about no effect
NS1 function inh = inhibitors of influenza NS1 protein function; Potency, µM (highest dose often 46.1 µM), for the others: at the top dose activity, positive = more growth; 0.4% of 270,000 active; calls by dose curve; also: potency is read from the fitted curve at half-maximal effect; actives are rising curves; nearly all actives have a fitted effect of over 50% in size
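S. cerevisiae expressing influenza A NS1, grown in glucose, washed, then diluted 1:100 into pH 6.0 -URA galactose medium with 23 nl compound. Growth recovery read as OD600; NS1-free strain serves as control.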
Pf growth 48h = inhibits P. falciparum growth in the first generation, 48 h; P. falciparum luciferase growth in erythrocytes, 48 h; Potency, µM (series often up to 28.7 µM), inactives show at the highest dose activity change, negative = inhibition, most hits filed as inhibitors; 5.9% of 310,000 active; also: potency is read from the fitted curve at half-maximal effect; % is scaled to controls: 0 for no effect and ±100 for the full control effect
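Compounds are pin-transferred into medium, infected erythrocytes (2% hematocrit, 0.1% parasitemia final) are added, and plates sit one parasite generation at 37 C in 5% CO2. Detection reagent is then added and luminescence measured.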
CHX counter = counter-screen for Shiga toxin inhibitors: cycloheximide protein synthesis inhibition; max response, %; AID 2314; 12% of 300,000 active; cell reporter, cycloheximide protein synthesis inhibition counterscreen; in the data active = max response mostly above about 13%, no sharp cut-off; inactive = mostly below about 14%; also: read at 38.3 µM for the half of the compounds with a filed dose; 0% is about no effect
SARS PLpro yeast = SARS-CoV PLP inhibition in yeast. S. cerevisiae expressing SARS-CoV PLpro, growth rescue. Potency, µM (top dose mostly 32.9 µM), for the others: top-dose activity, positive = growth rescue, most hits filed as activators. 0.19% of 330,000 active. AID 485353; calls by dose curve; also: potency is read from the fitted curve at half-maximal effect; 0% is about no effect; nearly all actives have a fitted effect of over 55% in size
Numbers without * were called inactive; ? = inconclusive; . = no result given; [ ] = another dose, or the depositor's remark. Shown are actives, neighbours in structure and some others; about 21% of the full set was active somewhere. Unless noted, calls follow the shape of the dose curve; as a rule, active = well fitted inhibition curve with a large enough effect; inconclusive = small, poorly fitted or top-dose-only effect, or another doubt; inactive = no such curve, though single readings can be large or run the other way.

SMILES	Pf growth 96h	Shiga toxin inh	NS1 function inh	Pf growth 48h	CHX counter	SARS PLpro yeast
O=C(COC(=O)C(Cc1ccccc1)NC(=O)c1ccc(Cl)cc1)c1ccc(Cl)cc1 (configuration not stated)	0%	-7	-31%	-1%	9	6%
COc1ccc(CNC(=O)Cn2nnc(-c3ccc(NC(=O)C4CCCCC4)cc3)n2)cc1	208%	23	8%	62%	21*	17%
COc1ccc(NC(=O)/C(=C\c2ccc3c(c2)OCO3)NC(C)=O)cc1	-29%	67*	-5%	40%	59*	-14%
c1ccc(C2=NNC(c3ccco3)=Nc3ccccc32)cc1	30%	23	14%	?	17*	1%
CN(C)C(=S)Nc1ccc2c(c1)OCCO2	34%	7	7%	?	14	-1%
O=C(CSCc1ccccc1)Nc1ccc(F)cc1F	18%	49*	-5%	17%	21*	-1%
CC1(C)c2ssc(=S)c2-c2ccccc2N1C(=O)CSC1=NCCS1	11%	-11	?	?	-1	-8%
Cc1cc(C)c2c(c1)-c1c(ssc1=S)C(C)(C)N2C(=O)CSc1nncn1C	?	-26	8%	4.7µM*	-6	6%
COc1ccccc1C(CNC(=O)CSc1ccc2ccccc2c1)N(C)C (configuration not stated)	?	-15	11%	?	-1	-1%
Cc1ccnc(NC(=O)CCC2COc3ccccc3O2)c1 (configuration not stated)	.	17	-5%	24%	13*	-1%
CCN(CC)C(=O)CSc1nc(C)cc(C)c1C#N	95%	-2	.	-2%	4	-2%
CCc1cc2c(s1)N(CC(=O)OC)C(=O)CN=C2c1ccccc1OC	8.3µM*	-6	-13%	7%	11	0%
CCS(=O)(=O)Nc1ccccc1C(N)=O	?	12	4%	16%	-1	1%
Cc1cc(C)n(-c2ccc(C(=O)OC(C)C(=O)Nc3ccc(C(N)=O)cc3)cc2)n1 (configuration not stated)	16%	.	.	28%	.	-1%
C=CCSc1nc(C)c(CC(=C)C)c(=O)[nH]1	?	-12	0%	40%	-1	1%
C/C(=C\C(=O)Nc1cc(C)on1)c1ccccc1	113%	57*	-22%	?	37*	-18%
Cc1c(C(=O)N2CCc3ccccc3C2)sc2nc(-c3ccccc3)cn12	?	45*	-41%	?	27*	-18%
O=C(CCc1ccccc1)Nc1ccccc1C(F)(F)F	-5%	1	-4%	13%	7	-1%
CC1CCN(S(=O)(=O)c2cn(CC(=O)Nc3ccc(C#N)cc3)cn2)CC1	?	-9	7%	7%	-7	18%
CCC(=N\NC(=O)COc1ccccc1OC)/C(CC)=N/NC(=O)COc1ccccc1OC	?	.	.	9.3µM*	.	-7%
COc1cc(NC(=O)Cn2cnc(S(=O)(=O)N3CCC(C)CC3)c2)cc(OC)c1OC	?	-10	3%	-3%	-8	3%
CCC(C(=O)NCc1cccnc1)n1nc(C)n2c(cc3occc32)c1=O (configuration not stated)	16%	-7	3%	23%	1	-5%
CCN(CC(=O)Nc1ccc(OC)cc1)C(=O)COc1cccc2c1OC(C)(C)C2	?	.	.	?	.	-9%
COC(=O)C1=C(C)NC(C)=C(C(=O)OCC(C)C)C1c1ccccc1[N+](=O)[O-] (configuration not stated)	2.4µM*	.	.	7.6µM*	.	.
C=C(C)C(=O)Nc1nnc(-c2cccs2)s1	28%	81*	-12%	4%	21*	-16%
COc1ccc(-c2nc(C#N)c(NCc3cccnc3)o2)cc1OC	10µM*	-12	9%	?	-3	-4%
Nc1ccc(-n2cnc3cc([N+](=O)[O-])ccc32)cc1	34%	97*	-1%	54%	18*	2%
CCc1nnc(NC(=O)CSc2nc(C)cc(C)c2C#N)s1	16%	40	.	115%[5.75 µM]	15*	-2%
